Compounds with a hit are over-represented: about 27% of the library has one in this group of screens.
CYP2C19 activ – cytochrome P450 2C19 (human) activation. P33261. recombinant CYP2C19, luciferin-H EGE luminescence; active compounds read high; 0 = fully inhibited enzyme, 1 = untreated enzyme. activation factor at 5 µM. 96,000 tested, under 10 active. AID 1025;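 active means activation factor of at least 2 at 5 µM in the primary screen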;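 further: 0 = wells with 2.5 mM tranylcypromine and 1 = vehicle-only wells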
CYP2C9 inh – inhibitors of human CYP2C9 | P11712 | CYP2C9 Supersomes, luciferin-H conversion, luminescence | inhibition, % at 5 µM | 20% of 96,000 active | AID 777;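 active means blocking of liver enzyme CYP2C9 beyond about 50% at 5 µM, limit read from the data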
Target sequence (P11712 whole entry, looked up): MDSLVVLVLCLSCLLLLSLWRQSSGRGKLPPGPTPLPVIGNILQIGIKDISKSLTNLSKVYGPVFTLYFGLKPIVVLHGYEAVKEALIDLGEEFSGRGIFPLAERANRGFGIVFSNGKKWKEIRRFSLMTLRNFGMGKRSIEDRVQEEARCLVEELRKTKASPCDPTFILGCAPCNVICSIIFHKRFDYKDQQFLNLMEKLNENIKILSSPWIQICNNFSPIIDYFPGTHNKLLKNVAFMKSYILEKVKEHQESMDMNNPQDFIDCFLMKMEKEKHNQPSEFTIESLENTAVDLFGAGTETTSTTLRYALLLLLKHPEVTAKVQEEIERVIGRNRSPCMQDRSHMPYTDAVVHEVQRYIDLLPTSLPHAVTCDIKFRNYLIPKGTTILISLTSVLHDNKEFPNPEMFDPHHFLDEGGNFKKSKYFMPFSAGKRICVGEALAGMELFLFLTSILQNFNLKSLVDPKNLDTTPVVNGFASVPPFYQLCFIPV
CYP2C19 inhib – inhibitors of human CYP2C19 | P33261 | CYP2C19 Supersomes, luciferin-H EGE luminescence, 30 min | inhibition, % at 5 µM | 21% of 96,000 active | AID 778;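 active means CYP2C19 inhibition above a set limit at 5 µM in the primary screen, cut at about 50% in these data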;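 further: plate controls were negative control wells for no effect and 2.5 mM tranylcypromine positive control for full effect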
Cav32 inh – inhibitors of human Cav3.2 T-type calcium channel; O95180; B-score at 10 µM; Cav3.2-expressing cells, Fluo-4 calcium fluorescence FDSS; active compounds read low; 4% of 100,000 active;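 active means single-dose well whose peak fluorescence ratio is a statistical outlier from its plate by either plate-standardised score or position-corrected B-score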
CYP2C9 activ – CYP2C9 (human) activation. P11712. recombinant CYP2C9, luciferin-H conversion, luminescence; active compounds read high; factor 1 = untreated enzyme, 0 = blocked. activation factor at 5 µM. 1.4% of 96,000 active;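 active means activation factor of 2 or more for CYP2C9 at a 5 µM dose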;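 further: 0 = sulfaphenazole-blocked wells and 1 = vehicle-only wells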
An asterisk follows results filed as active.

`CCNc1nnc(-c2ccc(C)cc2)o1` gave CYP2C19 activ 0.4, CYP2C9 inh 19, CYP2C19 inhib 61*, Cav32 inh 0.44 and CYP2C9 activ 0.8.
For Cc1cc(C)nc(N2CCCC(C(=O)Nc3ccc4nc(C)c(C)nc4c3)C2)n1 (stereo not drawn) the results were CYP2C19 activ 0.9, CYP2C9 inh -17, CYP2C19 inhib 5, Cav32 inh -0.00074 and CYP2C9 activ 1.2.
COc1ccc(NC(=O)Cn2nnc(-c3ccccc3N)n2)cc1OC was read as CYP2C19 activ 1.1, CYP2C9 inh 3, CYP2C19 inhib -14, Cav32 inh -1.4 and CYP2C9 activ 1.
`Cc1ccc(C(=O)NNC(=O)CSc2nnc(-c3ccncc3)n2C)cc1` gave CYP2C19 activ 1, CYP2C9 inh 13, CYP2C19 inhib -2, Cav32 inh -0.79 and CYP2C9 activ 0.9.
Screening CC1CCCCC12NC(=O)N(CC(=O)Nc1sc3c(c1C(N)=O)CCC3)C2=O (stereo not drawn) returned CYP2C19 activ 0.8, CYP2C9 inh 70*, CYP2C19 inhib 23 and CYP2C9 activ 0.3.
Screening CC1CC=C2C(C#N)=C(N)C(C#N)(C#N)C(c3cccs3)C2C1 (stereo not drawn) returned CYP2C19 activ 1, CYP2C9 inh 14, CYP2C19 inhib -2 and CYP2C9 activ 0.9.
For Cc1ccc(S(=O)(=O)NC(C)(C)CSc2nncn2N)cc1 the results were CYP2C19 activ 0.4, CYP2C9 inh -10, CYP2C19 inhib 59*, Cav32 inh 1.5 and CYP2C9 activ 1.1.
Screening CCCc1cc(=O)[nH]c(SCc2ccc(Cl)cc2)n1 returned CYP2C19 activ 0.1, CYP2C9 inh 72*, CYP2C19 inhib 86*, Cav32 inh -0.44 and CYP2C9 activ 0.3.
For COC(=O)C1=C(C)Nc2ccc(C)cc2S1 the results were CYP2C19 activ 0.4, CYP2C9 inh 50, CYP2C19 inhib 62*, Cav32 inh -0.2 and CYP2C9 activ 0.5.
Screening Cc1c(C(=O)O)[nH]c2c1C(=O)CC(c1ccccc1)C2 (stereo not drawn) returned CYP2C19 activ 1.2, CYP2C9 inh -8, CYP2C19 inhib -16, Cav32 inh 1.8 and CYP2C9 activ 1.1.
CS(=O)(=O)N1CCN(C(=O)c2cc(-c3ccncc3)nc3ccc(Cl)cc23)CC1 was read as CYP2C19 activ 0.6, CYP2C9 inh 68*, CYP2C19 inhib 36, Cav32 inh 1.1 and CYP2C9 activ 0.3.
CCOc1cc(CNc2ccc(OC)cc2)cc(Br)c1OCC(=O)NC(C)(C)C was read as CYP2C19 activ 0.5, CYP2C9 inh 59*, CYP2C19 inhib 52*, Cav32 inh -1.8 and CYP2C9 activ 0.4.
Screening CC(C)c1ccc(Oc2cccc(C(=O)/C(C#N)=C/N(C)C)c2)cc1 returned CYP2C19 activ 0, CYP2C9 inh 85*, CYP2C19 inhib 98*, Cav32 inh -2.4 and CYP2C9 activ 0.1.
Screening COC(=O)NCC1(C)CC(NC(=O)OC)CC(C)(C)C1 (stereo not drawn) returned CYP2C19 activ 0.2, CYP2C9 inh -17, CYP2C19 inhib 77* and CYP2C9 activ 1.2.
For COc1cccc(CNc2ccc(N3CCC(C)CC3)cc2)c1OC the results were Cav32 inh -7.7*.
`O=C(N1CCOCC1)N1CCCN(C(=O)N2CCOCC2)CC1` gave CYP2C19 activ 1, CYP2C9 inh -19, CYP2C19 inhib 0, Cav32 inh 0.0035 and CYP2C9 activ 1.2.
Screening Cc1ccc(CNc2ccc(CNc3ncn[nH]3)cc2)cc1 returned CYP2C19 activ 0.2, CYP2C9 inh 63*, CYP2C19 inhib 77*, Cav32 inh 0.0068 and CYP2C9 activ 0.4.
Screening COc1cccc(NC(=O)CSc2nnc(Cc3cccn3C)n2-c2ccc(F)cc2)c1 returned CYP2C19 activ 1.1, CYP2C9 inh 84*, CYP2C19 inhib -14, Cav32 inh -5* and CYP2C9 activ 0.2.
`Cc1ccccc1NC(=O)Cn1c(C)nc2ccc(NC(=O)C3CC3)cc2c1=O` gave CYP2C19 activ 0.9, CYP2C9 inh 36, CYP2C19 inhib 5, Cav32 inh -0.0065 and CYP2C9 activ 0.6.
Screening CS(=O)(=O)N1N=C(c2ccccc2)CC1c1cccs1 (stereo not drawn) returned CYP2C19 activ 0.5, CYP2C9 inh 24, CYP2C19 inhib 55*, Cav32 inh 0.91 and CYP2C9 activ 0.8.
Screening COc1ccc(-c2cc(C(=O)O)c3ccccc3n2)c(OC)c1 returned CYP2C19 activ 1, CYP2C9 inh 62*, CYP2C19 inhib 5, Cav32 inh -0.18 and CYP2C9 activ 0.4.
For Nc1nnc(COc2ccccc2)s1 the results were Cav32 inh 0.12.
`CCSc1nc2cc(OC)c(OC)cc2c(=O)n1CCc1ccccc1` gave CYP2C19 activ 0.8, CYP2C9 inh 49, CYP2C19 inhib 19, Cav32 inh -1.4 and CYP2C9 activ 0.5.
`CCCCN(C(=O)CNC(=O)c1ccco1)C(C(=O)NC1CCCC1)c1ccc(OC)cc1` (stereo not drawn) gave CYP2C19 activ 0.6, CYP2C9 inh 12, CYP2C19 inhib 39, Cav32 inh -0.11 and CYP2C9 activ 0.9.
Screening O=C(CSc1nc2cc(Cl)ccc2s1)N1CCCc2ccccc21 returned CYP2C19 activ 0.6, CYP2C9 inh 62*, CYP2C19 inhib 44, Cav32 inh -1.1 and CYP2C9 activ 0.4.
`O=c1c(Cc2ccc(F)cc2)c(O)ccn1Cc1cccc(Cl)c1` gave CYP2C19 activ 0.8, CYP2C9 inh 16, CYP2C19 inhib 21, Cav32 inh -0.89 and CYP2C9 activ 0.8.
CC1=C(C(=O)OC2CCCCCCC2)C(c2ccc(O)cc2)NC(=O)N1 (stereo not drawn) was read as CYP2C19 activ 0.2, CYP2C9 inh 92*, CYP2C19 inhib 82*, Cav32 inh -1.4 and CYP2C9 activ 0.1.
Screening CCOC(=O)N1CCC(NC(=O)CN2C(=O)CSc3nc(C)cc(C)c32)CC1 returned CYP2C19 activ 0.4, CYP2C9 inh 26, CYP2C19 inhib 61* and CYP2C9 activ 0.7.
CCOC(=O)C1=C(c2ccccc2)NC(=S)NC1C (stereo not drawn) was read as CYP2C19 activ 0.5, CYP2C9 inh 8, CYP2C19 inhib 52*, Cav32 inh -0.18 and CYP2C9 activ 0.9.
`CCSc1nc2c(c(=O)n1-c1ccc(F)cc1)SCC2` gave Cav32 inh -1.2.
`CCc1nnc(NC(=O)Cn2nc(-c3ccccc3OC)ccc2=O)s1` gave CYP2C19 activ 1.2, CYP2C9 inh 63*, CYP2C19 inhib -16, Cav32 inh -0.5 and CYP2C9 activ 0.4.

Screens deposited in PubChem by several laboratories.
